Source: publication PMC5540273 (PLoS ONE, 2017)

Experiments:
Settings in all cases: concentration: 1 μM, replicates: in singlicate; n = 1
IRAK3 = tested on: IRAK3
IRAK4 = tested on: IRAK4
ITK = tested on: ITK
[1] = tested on: JAK1(JH1domain-catalytic)
[2] = tested on: JAK1(JH2domain-pseudokinase)
[3] = tested on: JAK2(JH1domain-catalytic)
[4] = tested on: JAK3(JH1domain-catalytic)
JNK1 = tested on: T1, JNK1
T1 construct: gene MAPK8

JNK2 = tested on: T2, JNK2
T2 construct: gene MAPK9

JNK3 = tested on: T3, JNK3
T3 construct: gene MAPK10

KIT-autoinhibited = tested on: KIT-autoinhibited
KIT = tested on: KIT
LATS1 = tested on: LATS1
LATS2 = tested on: LATS2
LCK = tested on: LCK
LIMK1 = tested on: LIMK1
LIMK2 = tested on: LIMK2
LKB1 = tested on: T4, LKB1
T4 construct: gene STK11

LOK = tested on: T5, LOK
T5 construct: gene STK10

LRRK2 = tested on: LRRK2
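Note: KINOMEscan kinase panel screen.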

SMILES | %Inh (IRAK3) [%] | %Inh (IRAK4) [%] | %Inh (ITK) [%] | %Inh [1] [%] | %Inh [2] [%] | %Inh [3] [%] | %Inh [4] [%] | %Inh (JNK1) [%] | %Inh (JNK2) [%] | %Inh (JNK3) [%] | %Inh (KIT-autoinhibited) [%] | %Inh (KIT) [%] | %Inh (LATS1) [%] | %Inh (LATS2) [%] | %Inh (LCK) [%] | %Inh (LIMK1) [%] | %Inh (LIMK2) [%] | %Inh (LKB1) [%] | %Inh (LOK) [%] | %Inh (LRRK2) [%]
COc1ccc(S(=O)(=O)NC2CCN(c3cc(C)nc(Nc4cccc(C#N)c4)n3)CC2)cc1.O=C(O)C(F)(F)F [GSK1653539] | 0 | 0 | 10 | 34 | 0 | 0 | 0 | 0 | 28 | 12 | 0 | 8 | 0 | 25 | 8 | 0 | 7 | 7 | 0 | 0
Cc1nnc(-c2ccc(C)c(-c3ccc(C(=O)Nc4ccc(NS(C)(=O)=O)cc4)cc3)c2)o1 [GW702865] | 0 | 0 | 0 | 9 | 0 | 0 | 0 | 0 | 0 | 0 | 0 | 58 | 0 | 1 | 17 | 0 | 0 | 26 | 6 | 0
Cc1nnc(-c2ccc3ncc(-c4ccc(S(C)=O)cc4)n3c2)o1 (stereo not drawn) | 23 | 15 | 7 | 11 | 0 | 0 | 0 | 22 | 18 | 24 | 7 | 59 | 17 | 13 | 0 | 0 | 0 | 3 | 0 | 3
NS(=O)(=O)c1cccc(-c2ccc3ncc(N4CCOCC4)nc3c2)c1 [GSK1535721] | 0 | 11 | 3 | 8 | 5 | 0 | 0 | 3 | 0 | 0 | 15 | 14 | 0 | 9 | 0 | 0 | 15 | 3 | 0 | 0
COc1ccc(COc2cc(-n3cnc4ccccc43)sc2C(N)=O)cc1 [GSK1024304] | 2 | 2 | 14 | 0 | 0 | 0 | 0 | 18 | 33 | 10 | 0 | 23 | 0 | 0 | 16 | 10 | 7 | 1 | 0 | 10
Nc1nc(-c2ccc3c(N)n[nH]c3c2)cc(N2CCCC2)n1 [GSK2227430] | 0 | 2 | 0 | 0 | 11 | 0 | 0 | 5 | 12 | 0 | 0 | 12 | 0 | 5 | 0 | 0 | 3 | 1 | 0 | 0
Cn1cc(-c2ccc3c(c2)CCN3C(=O)Cc2ccccc2Cl)c2c(N)ncnc21 [GSK2608885] | 32 | 0 | 4 | 0 | 2 | 0 | 56 | 19 | 55 | 6 | 4 | 99.9 | 15 | 25 | 99.5 | 32 | 6 | 17 | 99.8 | 0
CN(C1=C(c2ccccc2)C(=O)NC1=O)c1ccccc1 [SB-334860] | 0 | 0 | 0 | 0 | 6 | 0 | 14 | 0 | 21 | 15 | 0 | 16 | 0 | 14 | 20 | 15 | 20 | 5 | 1 | 0
COCCNC(=O)c1ccc(-c2cc(C(=O)NC3CC3)cc(F)c2C)cc1 [GW868318] | 23 | 13 | 8 | 0 | 16 | 44 | 0 | 38 | 49 | 19 | 24 | 26 | 10 | 0 | 4 | 16 | 3 | 49 | 20 | 62
O=C1Cc2cc(Nc3nc(NCc4cccc(S(=O)(=O)C(F)(F)F)c4)ncc3C(F)(F)F)ccc2N1 | 0 | 22 | 0 | 28 | 0 | 7 | 7 | 9 | 0 | 0 | 0 | 16 | 11 | 0 | 0 | 1 | 9 | 0 | 1 | 11
O=C(NCCCN1CCOCC1)c1cccc(Nc2nccc(Nc3ccc(Oc4ccccc4)cc3)n2)c1 [GW663929] | 63 | 0 | 0 | 46 | 21 | 82 | 0 | 33 | 25 | 16 | 16 | 80 | 0 | 1 | 99.3 | 21 | 22 | 10 | 23 | 0
O=C(c1ccc(-c2cc(-c3c[nH]nc3-c3ccccn3)ccn2)cc1)N1CCOCC1 [GW812171] | 0 | 0 | 5 | 0 | 48 | 37 | 0 | 30 | 19 | 2 | 29 | 0 | 0 | 0 | 0 | 0 | 0 | 0 | 28 | 0
COc1cc(Nc2nccc(N3CCC(NC(=O)c4cccc(NC(C)=O)c4)C3)n2)cc(OC)c1OC (stereo not drawn) [GSK1379754] | 85 | 12 | 6 | 7 | 11 | 97.3 | 0 | 31 | 22 | 40 | 8 | 70 | 0 | 0 | 30 | 16 | 0 | 0 | 0 | 12
CCCCCc1nc2c(N)ncnc2n1CCCCC [SKF-97255] | 0 | 0 | 0 | 0 | 35 | 33 | 0 | 0 | 0 | 0 | 16 | 17 | 0 | 0 | 5 | 0 | 0 | 60 | 14 | 0
Fc1ccc(-c2ncn(CCCN3CCOCC3)c2-c2cccnc2)cc1 [SB-211743] | 64 | 0 | 0 | 20 | 38 | 21 | 0 | 26 | 0 | 0 | 18 | 2 | 9 | 0 | 20 | 9 | 0 | 46 | 14 | 0
